Reference: ChEMBL document CHEMBL1157539, “Thousands of chemical starting points for antimalarial lead identification” (Nature, 2010)

Legend:
Format in all cases: functional
Plasmodium falciparum [1] = assay: GSK_TCMDC: Inhibition of Plasmodium falciparum 3D7 in whole red blood cells, using parasite LDH activity as an index of growth. Test compounds present at 2uM
Plasmodium falciparum [2] = assay: GSK_TCMDC: Inhibition of Plasmodium falciparum Dd2 in whole red blood cells, using parasite LDH activity as an index of growth. Test compounds present at 2uM
HepG2 = assay: GSK_TCMDC: Percent inhibition of human HepG2 cell line. Test compounds present at 10uM.

SMILES | Inhibition (Plasmodium falciparum [1]) [%] | Inhibition (Plasmodium falciparum [2]) [%] | Inhibition (HepG2) [%]
Cc1ccc(-c2nc3cc(NC(=O)c4ccc([N+](=O)[O-])o4)ccc3o2)cc1Cl | 100 | 97 | 24
COc1ccc(Cl)cc1NC(=O)CN(C)C(=O)c1cnn(-c2ccccc2)n1 | 100 | 99 | 0
Cc1noc(C)c1-c1cccc(CNCc2cccc(-c3ccc(-c4nc5cccc(C)c5[nH]4)cc3)c2)c1.O=C(O)C(F)(F)F | 100 | 69 | 24
CCNc1cc(C(=O)N[C@@H](Cc2ccccc2)[C@H](O)CN[C@@H](C)c2ccccc2)cc(N2CCCC2=O)c1 | 98 | 96 | 7
CN(CCCc1c[nH]c2ccccc12)CC1CCN(C(=O)/C=C/c2ccc(Cl)c(Cl)c2)CC1 | 99 | 25 | 37
O=C(Nc1cccc(OC2CCN(Cc3ccccc3)CC2)c1)Nc1cccc([N+](=O)[O-])c1.O=C(O)C(F)(F)F | 100 | 48 | 10
COC(=O)c1ccc2nc(-c3cc(-c4cccc(-c5ccccc5)c4)cnc3N)[nH]c2c1 | 100 | 61 | 25
CNC(=N)c1ccc(NC(=O)Nc2ccc(C(=N)NC)cc2)cc1.Cl | 84 | 71 | 0
Cl.Fc1ccc2ncc(Cl)c(CCN3CCC(NCc4cc5c(cn4)OCCO5)CC3)c2c1 | 93 | 20 | 24
O=C(Nc1ccc(N2CCCCC2)c(Cl)c1)c1ccc(Br)o1 | 94 | 94 | 0
COc1c(CNCCCCCCNCc2c(OC)c(OC)c3ccccc3c2OC)c(OC)c2ccccc2c1OC.CS(=O)(=O)O | 96 | 98 | 100
Cc1cc(C(=O)CN2C(=O)NC3(CCOc4ccccc43)C2=O)c(C)n1Cc1ccc(F)cc1 (centres undefined) | 95 | 84 | 1
Cc1cccc(C(=O)N2CCN(Cc3cccc(NC(=O)c4ccco4)c3)CC2)c1.O=C(O)C(F)(F)F | 94 | 79 | 7
CC(C)(C)c1ccc(NC(=O)c2cccc(CN3CCN(Cc4cccc(O)c4)CC3)c2)cc1.O=C(O)C(F)(F)F | 92 | 3 | 28
Cc1cc(CN2CCC(C(=O)Nc3ccc(-c4nc5ccccc5[nH]4)cc3)CC2)oc1C | 95 | 9 | 0
CC(=O)c1ccc(-c2ccccc2)s1 | 92 | 2 | 0
CCc1c(C)nc(-n2nc(C)cc2NC(=O)C(CC)c2ccccc2)[nH]c1=O (centres undefined) | 97 | 93 | 41
O=C1OC(c2ccccc2)(c2ccccc2)CN1C1CCN(Cc2ccc(O)c(Cl)c2)C1 (centres undefined) | 100 | 93 | 10
COc1cc2nccc(Nc3cccc(Oc4ccccc4)c3)c2cc1OC.Cl | 100 | 95 | 25
CCc1cccc(C)c1-n1nc(-c2cc(C(C)(C)C)oc2C)cc1N | 95 | 95 | 4
COc1ccc(NC(=O)NC2CCN(CCCCCNC(=O)/C=C/c3ccc(Cl)c(Cl)c3)CC2)cc1 | 96 | 1 | 5
O=C(Nc1ccncc1)c1cn(-c2ccccc2)nc1-c1cccs1 | 98 | 10 | 7
COc1ccc(NC(=O)[C@H](Cc2ccccc2)Nc2cc(C)nc(NCCc3cccs3)n2)cc1.O=C(O)C(F)(F)F | 100 | 83 | 12
CCOc1cc(C(C)C)ccc1N1CCN(CCCCNC(=O)c2ccc(NC(=O)c3ccc(Cl)cc3)cc2)CC1 | 100 | 97 | 28
CN1CCC(N(Cc2ccc(-c3ccc(C(F)(F)F)cc3)cc2)C(=O)Cn2c(SCc3cccc(F)c3F)cc(=O)c3c2CCC3)CC1.O=C(O)C(O)C(O)C(=O)O | 89 | 83 | 50
COc1ccc(O)c(C(=O)c2cc(C#N)c(=O)n(-c3ccc(Oc4ccccc4)cc3)c2)c1 | 97 | 20 | 22
COc1cc(N(C)Cc2cnc3nc(N)nc(N)c3n2)cc(OC)c1OC | 95 | 2 | 32
O=C(Nc1ccc(OC2CCN(Cc3ccc(F)cc3)CC2)c(Cl)c1)c1ccc(F)cc1.O=C(O)C(F)(F)F | 97 | 95 | 37
